In the library only some 2.4% were active in any assay of this set; here they are far more common.
PfM18AAP inh – PfM18AAP inhibitors, malaria aminopeptidase, primary screen, biochemical, QFRET, recombinant enzyme; 290,000 compounds, 1.2% hits; M18 aspartyl aminopeptidase (Plasmodium falciparum 3D7); AID 1822, 2009; inhibition, % at 7.35 µM; H-Glu-NHMec fluorogenic cleavage;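 active = inhibition above the campaign mean inhibition over all tested compounds plus 3 SD, cut at about 28% in these data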;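 also: 0% = plate median of test compound wells and 100% = 2 mM ZnCl2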
CR mimetic SO – reduction of superoxide in aged yeast, primary screen, HTS; S. cerevisiae aged cells, superoxide DHE fluorescence; hits give low values; superoxide response (% of plate mean), % at 10 µM; 330,000 compounds, 0.18% hits;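 active = superoxide response under a set limit, about three screen SD below normal, cut at about 65% in these data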;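 also: yeast aged for seven days with compound at 30 °C before DHE staining; 100% = average MFI of all compound-treated wells on the plate with controls excluded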
APOBEC3A inh – APOBEC3A ssDNA deaminase inhibitors, primary screen, selectivity assay for APOBEC3G inhibitor project, biochemical, FAM/TAMRA oligo cleavage fluorescence. recombinant A3A, FAM/TAMRA ssDNA deamination fluorescence. inhibition, % at 20 µM. 330,000 compounds, 0.41% hits;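 active = at least 40% inhibition at 20 µM here, with at most 30% in a related deaminase screen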;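 also: plate controls were A3A with DMSO for no effect and wells lacking A3A enzyme for full effect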
Target sequence (P31941 whole entry, looked up): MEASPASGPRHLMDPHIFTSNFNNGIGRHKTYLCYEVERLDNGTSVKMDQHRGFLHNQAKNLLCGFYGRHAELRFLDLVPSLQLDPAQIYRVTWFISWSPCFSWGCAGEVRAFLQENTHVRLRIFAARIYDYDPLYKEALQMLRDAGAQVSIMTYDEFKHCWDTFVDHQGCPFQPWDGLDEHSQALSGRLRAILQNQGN
PfG6PD inh – PfG6PD enzyme inhibitors, primary screen, biochemical, fluorescence intensity, uHTS; inhibition, % at 20 µM; PfGluPho enzyme, NADPH resazurin-diaphorase fluorescence; 350,000 compounds, 0.78% hits; AID 504690, 2011; glucose-6-phosphate dehydrogenase-6-phosphogluconolactonase (Plasmodium falciparum 3D7);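 active = inhibition reaching at least a set limit at 20 µM in the primary screen, cut at about 59% in these data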;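 also: 0% = DMSO wells with substrate and 100% = DMSO wells lacking glucose-6-phosphate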
APOBEC3G inh – APOBEC3G DNA deaminase inhibitors, primary screen, biochemical, fluorescence, single-stranded DNA substrate, uHTS; DNA dC->dU-editing enzyme APOBEC-3G (Homo sapiens), Q9HC16; recombinant A3G, ssDNA deamination FAM/TAMRA fluorescence; inhibition, % at 20 µM; 330,000 compounds, 0.28% hits;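 active = inhibition of at least 40% at 20 µM, with no more than 30% in the related APOBEC3A deaminase screen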;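 also: plate controls were DMSO wells with A3G for no effect and wells lacking A3G enzyme for full effect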
Target sequence (Q9HC16 whole entry, looked up): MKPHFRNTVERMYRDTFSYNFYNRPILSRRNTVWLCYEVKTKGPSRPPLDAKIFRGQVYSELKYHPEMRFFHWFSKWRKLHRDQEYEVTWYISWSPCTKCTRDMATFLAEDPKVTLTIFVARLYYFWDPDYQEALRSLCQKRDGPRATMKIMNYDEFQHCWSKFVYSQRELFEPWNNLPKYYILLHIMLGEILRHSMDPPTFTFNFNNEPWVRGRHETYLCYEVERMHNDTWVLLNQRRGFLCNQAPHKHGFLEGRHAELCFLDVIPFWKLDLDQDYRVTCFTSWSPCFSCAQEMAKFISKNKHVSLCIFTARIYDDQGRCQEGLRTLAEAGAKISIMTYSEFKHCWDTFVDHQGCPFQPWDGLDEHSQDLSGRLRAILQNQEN
PfG6PD confirm – PfG6PD inhibitors, hit retest, confirmation, biochemical, fluorescence intensity, single concentration. shares compounds with PfG6PD inh. recombinant PfGluPho, NADPH-diaphorase-resazurin fluorescence. inhibition, % at 20 µM. 2,400 compounds, 34% hits. AID 504753, 2011;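 active = inhibition of at least 50% at 20 µM in any single replicate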;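 also: 0% = DMSO with substrate and 100% = DMSO lacking glucose-6-phosphate substrate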
Diaphorase 10uM – diaphorase inhibitors and chemical oxidizers, confirmation, counter-screen for P. falciparum G6PD inhibitor project, biochemical, fluorescence intensity, 10 µM NADPH; shares compounds with PfG6PD inh; diaphorase-coupled resazurin reduction, NADPH 10 uM; inhibition, % at 20 µM; 820 compounds, 39% hits;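 active = average inhibition reaching 50% or more with the compound at 20 µM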;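 also: resorufin red fluorescence formed as diaphorase reduces resazurin using NADPH; 0% = DMSO with enzyme and 100% = DMSO without enzyme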
Diaphorase 30uM – diaphorase inhibitors and chemical oxidizers, confirmation, counter-screen for P. falciparum G6PD inhibitor project, biochemical, fluorescence intensity, 30 µM NADPH; shares compounds with PfG6PD inh; Diaphorase/resazurin coupled assay, resorufin fluorescence; inhibition, % at 20 µM; 820 compounds, 29% hits;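 active = inhibition averaging 50% or more, tested at 20 µM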;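 also: 0% = DMSO with enzyme and 100% = DMSO wells lacking diaphorase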
Numbers without * were called inactive; . = no result shown.

SMILES	PfM18AAP inh	CR mimetic SO	APOBEC3A inh	PfG6PD inh	APOBEC3G inh	PfG6PD confirm	others
O=C(Nc1ccncc1)Nc1cccc(C(F)(F)F)c1	3.7	103.5	-0.8	0.6	-4.5	.
O=C1Nc2ccc(S(=O)(=O)NCc3ccco3)c3cccc1c23	27.6	98.5	3.7	62.9*	-1.5	43.5
CCCCN(C(=O)c1cc(Cl)nc2ccccc12)c1c(N)n(CCCC)c(=O)[nH]c1=O	.	95.8	6.5	-10.7	-4.8	.
CC(C)c1nc2oc3c(NCC4CCCO4)ncnc3c2c2c1COC(C)(C)C2 (stereo unspecified)	-13.2	.	.	65.6*	.	37.4
O=C(CCCOc1ccc(Cl)cc1Cl)N/N=C/c1cccc([N+](=O)[O-])c1	0.6	110.7	3.2	112.4*	-1.8	69.3*	Diaphorase 10uM=58.9*;Diaphorase 30uM=48.0
O=C(Nc1ccc(N2CCOCC2)c(Cl)c1)c1ccc(Br)o1	-14.2	94.1	-1.6	82.5*	-3.3	37.3
CCCN(CCC)CCCNC(=O)Cn1cnc2sc(C)c(S(=O)(=O)N3CCOCC3)c2c1=O	-2.8	88.2	0.1	-3.7	-5.6	.
CCCNc1nc(N2CCOCC2)nc(N2CCOCC2)n1	0.8	105.2	0.9	5.9	-3.2	.
O=[N+]([O-])c1ccc(Nc2cccc3c2[nH]c2c(-c4ccccc4)nccc23)c([N+](=O)[O-])c1	.	.	.	84.4*	.	25.9
COc1ccc(C(=O)c2c(C(F)(F)F)oc3c2C(=O)c2ccccc2C3=O)cc1	4.0	196.7	-3.6	76.5*	8.3	34.6*	Diaphorase 10uM=27.9;Diaphorase 30uM=32.5
C[C@H](CO)N1C[C@H](C)[C@@H](CN(C)C(=O)Nc2ccc(C(F)(F)F)cc2)Oc2c(NS(=O)(=O)c3ccccc3)cccc2C1=O	.	118.6	1.4	14.2	-6.5	.
CC(=NNC(=S)N1CCN(C2CCCCCC2)CC1)c1ccccn1	.	.	.	41.6	.	.
O=C(COC(=O)/C=C/c1ccc(F)cc1)Nc1ccccc1-c1ccccc1	2.1	94.1	-1.2	13.8	-1.6	.
O=C(N/N=C/c1cccc(Br)c1)C1CC(=O)N(c2ccccc2)C1 (stereo unspecified)	1.1	94.8	-3.5	73.0*	-12.5	44.7
Cc1c(N)cc2c(c1N)C(C)(C)CC2(C)C	.	.	.	83.1*	.	45.7
COc1cc2c(oc(=O)c3cc(C)cc(OC)c32)c2c(C3OC(C)C(O)C(C)(O)C3O)ccc(O)c12 (stereo unspecified)	.	.	.	-11.1	.	.
CCOC(=O)c1c(C2COc3ccccc3O2)csc1NC(=O)c1ccccc1 (stereo unspecified)	-8.8	104.8	-2.2	11.5	-4.6	.
CCc1cccc(CC)c1N1C(=O)C2=C(SCCCS2)C1=O	.	.	.	4.9	.	.
O=C1C=C(c2ccccc2)C(=O)N1Nc1ccccc1	0.9	101.6	3.0	59.8*	10.2	44.9
CCOC(=O)c1sc2nc(C)nc(N3CCN(S(=O)(=O)c4ccccc4)CC3)c2c1C	.	155.8	-1.8	45.9	6.0	.
Clc1nccnc1N/N=C/c1ccc(Br)cc1	9.2	95.7	-1.6	7.1	-0.5	.
Cc1cc(=O)[nH]c2sc(C(=O)N3c4ccccc4CC3C)c(N)c12 (stereo unspecified)	.	111.4	-2.0	-16.6	-5.4	.
COc1ccc(-c2cn3cc(C)ccc3n2)cc1OC	-1.1	96.4	-5.4	61.4*	-4.6	42.7
COc1cc(NC(=O)CSc2nc3[nH]ncc3c(=O)n2-c2ccccc2)cc(OC)c1OC	.	.	.	-3.8	.	.
Cc1nc2ccc(NC3=NCCCCC3)cc2s1	-7.0	89.3	-1.4	64.0*	-0.1	37.8
SMILES	PfM18AAP inh	CR mimetic SO	APOBEC3A inh	PfG6PD inh	APOBEC3G inh	PfG6PD confirm	others
COc1ccc(N2C3=C(CC4=C2CCCC4=O)C(=O)CCC3)cc1	7.7	92.0	7.9	96.9*	21.3	19.4
COc1ccc(NC(=O)C2Cc3ccccc3CN2C(=O)c2ccccc2)cn1 (stereo unspecified)	-6.7	93.9	-0.5	60.6*	0.5	48.1
Cc1[nH]n(-c2ccccc2)c(=S)c1C=Nc1cccc([N+](=O)[O-])c1	49.9*	98.5	-3.7	110.4*	8.5	47.6
COC(=O)c1scc(C)c1S(=O)(=O)Nc1ccc(C)cc1	10.9	105.9	-1.7	70.1*	-7.8	20.8
COc1c(Cl)c(=O)oc2ccc(Cl)cc12	.	.	.	-15.9	.	.
CCOc1ccccc1Oc1nc(-c2ccccc2O)nc2ccccc12	0.4	104.5	-1.6	86.0*	-3.7	14.8
CC(C)=CCOc1c2ccoc2c(OCC=C(C)C)c2oc(=O)ccc12	.	94.3	3.3	128.3*	0.4	70.8*	Diaphorase 10uM=63.2*;Diaphorase 30uM=59.1*
Cc1ccc(S(=O)(=O)SCCCSS(=O)(=O)c2ccc(C)cc2)cc1	.	.	.	123.1*	.	81.4*	Diaphorase 10uM=-33.6;Diaphorase 30uM=-26.7
O=[N+]([O-])c1ccc(CN2CCOCCOCCN(Cc3ccc([N+](=O)[O-])cc3)CCOCC2)cc1	4.8	107.8	-0.1	62.2*	-5.3	-4.3
COc1ccc(NC(=O)CN(C)S(=O)(=O)c2ccc3c(c2)c(=O)n(C)c(=O)n3C)cc1	2.4	127.5	-5.0	-12.8	-11.6	.
COc1ccc(CCC(=O)Nc2cccc(S(=O)(=O)N3CCCC3)c2)cc1OC	.	90.0	0.0	-2.3	-6.5	.
Cc1nc2sc(C(c3ccccc3)N3CCN(CCO)CC3)c(O)n2n1 (stereo unspecified)	.	99.9	-2.2	5.5	-9.9	.
O=C(N/N=C/c1coc2ccc(Cl)cc2c1=O)c1cc(O)cc(O)c1	25.5	98.0	-0.3	1.9	-1.8	.
C[N+]1(CCCCSc2ccc(O)cc2)CCCCC1	-1.2	101.4	30.6	-18.4	15.4	.
O=C(Nc1ccc(N2CCOCC2)c(Cl)c1)c1ccc(F)cc1	0.2	100.9	0.4	94.3*	-0.8	27.2
C[C@H](CO)N1C[C@H](C)[C@@H](CN(C)Cc2ccc(Oc3ccccc3)cc2)Oc2cc(Br)ccc2S1(=O)=O	.	.	.	22.7	.	.
COc1ccccc1-n1c(=O)oc2ccc(Cl)cc2c1=O	-2.1	98.9	-6.4	60.9*	-9.0	27.4
CC(=O)N1CC[n+]2c(-c3ccc(Cl)cc3Cl)csc21	16.4	84.1	-2.3	59.5*	-5.8	-9.2
Oc1c(I)cc(I)c2cccnc12	0.5	69.4	18.3	65.2*	-4.8	5.0
Cc1cc(NC(=O)c2ccc(-c3ccccc3[N+](=O)[O-])o2)no1	.	118.0	0.4	9.9	-2.8	.
CC1=NN(c2nc(N)nc(/C(C#N)=C/c3ccc([N+](=O)[O-])o3)n2)C(C)(C)C1	.	.	.	69.1*	.	26.0
